An excerpt weighted towards active compounds, which were near 2.4% of everything screened.
PTAP TSG101 blk = blocks PTAP/TSG101 interaction to inhibit HIV-1 budding; Fluorescence polarization, FITC-PTAP peptide / Tsg101 binding; Potency, µM (top dose mostly 115 µM), inactives show at the top dose activity change, negative = inhibition, actives largely listed as inhibitors; 340,000 tested, under 10 active; AID 493005; active = well fitted inhibition curve with a large enough effect in the main read-out, with a control signal flat, not every such curve was filed as active; inconclusive = small, poorly fitted or top-dose-only effect, or effect the other way, or a change in a side signal; inactive = no such curve, though single readings can be large or run the other way; note: % of control where 0% means no effect
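FP read-out: FITC-PTAP peptide, 50 nM final, binding Tsg101 binding domain, 10 uM final; 20 min, r.t.; 10 mM HEPES pH 7.5, 0.15 M NaCl, 0.01% Tween 20, 3 mM EDTA, 0.1 mM TCEP.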
Rango-impB inh = inhibitors of Rango-importin beta complex formation. 0.031% of 340,000 active. Q14974. Potency, µM (highest dose often 92.2 µM), inactives show top-dose inhibition of complex formation. Rango CFP/YFP FRET sensor + importin beta, 45 min; calls by dose curve;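 note: 0% = DMSO wells and 100% = buffer wells lacking importin beta; nearly all actives have a fitted effect of over 15% in size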
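Inhibition scored from the CFP 486 nm/YFP 530 nm FRET ratio 45 min after adding 0.125 microM importin beta to 50 nM Rango biosensor preincubated 5 min with compound (room temperature, PBS with DTT, Tween-20, BSA). No-importin wells as positive control.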
ClpP mod = qHTS Assay for Activators of ClpP; Potency, µM (doses to about 57.5 µM), for the others: top-dose activity change, negative = active; AID 651965, 2013; 1.9% of 340,000 active; purified B. subtilis ClpP, FRET peptide cleavage, 20 min; ATP-dependent Clp protease proteolytic subunit (Bacillus subtilis (strain 168)), P80244; active = well fitted falling curve with a large enough effect; inconclusive = small, poorly fitted or top-dose-only effect; inactive = no such curve, though single readings can be large or run the other way; note: the source files actives as falling curves though it sought activators and does not explain the sign; nearly all actives have a fitted effect of over 65% in size
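FRET quenching reversal measured ClpP activation: 10 microg/mL B. subtilis ClpP at pH 8 with the FRET-FV decapeptide, read at 430 nm after 320 nm excitation. The 20-min minus 0-min signal was scaled between DMSO/no-enzyme wells and ADEP (5.8 microM final).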
Rango dissoc inh = inhibition of RanGTP-driven Rango-importin beta dissociation. O95149+P62826. Biochemical FRET Rango-importin beta, RanGTP-induced dissociation. Potency, µM (highest dose often 46.1 µM), for inactives: at the top dose activity change, negative = inhibition. 0.071% of 340,000 active. AID 540253; calls by dose curve; note: % of control where 0% means no effect; nearly all actives have a fitted effect of over 45% in size
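Quantitative HTS using a FRET biosensor: 0.1 uM Rango, 0.25 uM importin beta, 0.6 uM Ran, 2 mM GTP, 0.2 uM RCC1 final, PBS with DTT, Tween-20 and BSA. Post-read taken 45 min after Ran addition.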
TDP1 inh = TDP1 (human) enzyme inhibition; Q9NUW8; recombinant TDP1, AlphaScreen DNA substrate cleavage; AID 485290; Potency, µM (series often up to 130 µM), for inactives: at the highest dose activity change, negative = inhibition, actives largely listed as inhibitors; 0.28% of 350,000 active; note: % is set by controls: 0 for no effect and ±100 for the full control effect; nearly all actives have a fitted effect of over 40% in size
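AlphaScreen read-out: signal falls as enzyme removes the 3' tyrosine-FITC from a 5'-biotinylated DNA oligo (15 nM, 5 min, RT). Enzyme was E. coli-made recombinant Tdp1 at 1 nM, exposed to compound for 15 min beforehand; beads 10 ug/ml, 10 min.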
12-LOX inh = blocks human arachidonate 12S-lipoxygenase; P18054; purified 12hLO, xylenol orange hydroperoxide absorbance; Potency, µM (series often up to 108 µM), without a hit: at the top dose activity change, negative = inhibition, actives largely listed as inhibitors; 1.1% of 580,000 active; AID 1671190; note: % is set by controls: 0 for no effect and ±100 for the full control effect
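Purified human 12hLO at 150 nM in 25 mM Hepes, 0.01% Triton X-100, pH 7.0, preincubated 15 min at room temperature with compound. Reaction started with 40 uM arachidonic acid, 30 min at room temperature. Hydroperoxide measured by Fe-xylenol orange, 573/405 nm absorbance ratio.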
* marks the source's active call; other numbers are inactive results; ? = inconclusive; / = no result given; ! = a repeat was not active; [ ] = another dose, or the depositor's remark. Unless noted, calls come from the whole dose curve; as a rule, active = well fitted curve in the direction sought with a large enough effect; inconclusive = small, poorly fitted or top-dose-only effect, or another doubt; inactive = no such curve, though single readings can be large; an effect the other way counts as inactive or inconclusive. Potency is the fitted concentration of half-maximal effect.

SMILES	PTAP TSG101 blk	Rango-impB inh	ClpP mod	Rango dissoc inh	TDP1 inh	12-LOX inh
CC(=O)NCCNc1ncncc1-c1ccccc1C(F)(F)F	/	/	/	/	32µM*	-30%
Clc1ccc(Cn2c(/C=C/c3ccco3)nc3ccccc32)cc1	1%	-4%	35µM*	-24%	8%	18µM*
COc1ccc2cc3c(N)nn(C(=O)c4ccccc4[N+](=O)[O-])c3nc2c1	-2%	7%	28µM*	7%	-1%	-2%
COc1ccc(-c2cc(-c3ccco3)[nH]c(=O)c2C#N)cc1	-3%	?	5%	-19%	/	40µM*
COc1ccc(-c2cc(C(=O)OCC(=O)N3CCCC3)c3ccccc3n2)cc1	-6%	5%	?	-7%	-4%	-7%
CN(C)Cc1ccccc1-c1cncnc1NC1CC1	/	/	/	/	-5%	-11%
Cc1ccc(S(=O)(=O)N2CCOCC2)cc1NC(=O)COC(=O)c1ccco1	/	/	-2%	/	/	5%
Cc1cccc(NC(=O)c2n[nH]nc2Nc2ccc(Cl)cc2)c1	/	/	/	/	/	2%
CCOC(=O)N1CCC(NC(=O)c2ccc3c(c2)N(Cc2ccc(C)cc2)CCS3)CC1	-4%	-1%	5%	-7%	4%	6%
CC(C)(C)C(=O)CN1C(=O)NC(c2ccccc2)(c2ccccc2)C1=O	-4%	0%	/	6%	15%	-2%
Cc1nn(-c2ccccc2)c(Cl)c1C(=O)NCC1CCCO1 (configuration not stated)	-3%	0%	1%	18%	0%	-24%
Cc1ccc(S(=O)(=O)N(CC(=O)O)Cc2ccco2)cc1	-6%	0%	-1%	7%	22µM*	-23%
Cc1cncnc1C1CCN(c2cc(C3CC(N)C3)ncn2)CC1 (configuration not stated)	/	/	/	/	/	14µM*
COc1ccc(NC(=O)COc2coc(CN3CCN(c4ccccc4)CC3)cc2=O)cc1	0%	?	28µM*	-7%	-1%	-14%
O=c1[nH]c(=O)c2[nH]c(=S)[nH]c2[nH]1	-2%	?	/	-20%	/	0.71µM*
CC1CC(C)CN(C(=O)COC(=O)c2cc3ccccc3oc2=O)C1 (configuration not stated)	-2%	-5%	35µM*	-4%	1%	-12%
CCOC(=O)c1c(NC(=O)c2ccoc2C)sc2c1CCCCC2	/	/	/	/	/	-7%
CCN(CC)C(=O)COc1ccc2c(c1)C(=O)CC(C)(C)O2	-10%	2%	4%	-15%	-3%	-10%
O=C(c1ccc2cc[nH]c2c1)N1CCC2(CC1)N=C(c1ccccc1)NO2	/	/	/	/	/	0%
CC1CCC(NC(=O)c2noc(-c3ccc(C#N)cc3)n2)CC1 (configuration not stated)	/	/	/	/	/	8%
Cc1ccc(-c2nc3cc(NC(=O)c4cc(Br)ccc4Cl)ccc3o2)cc1	/	/	?	/	-5%[12.3 µM]	40µM*
Cc1ccccc1C(C)NC(=O)CSc1nc2cc([N+](=O)[O-])ccc2o1 (configuration not stated)	/	/	/	/	/	25µM*
Cc1ccccc1NCc1c(C#N)c2ccccc2n1C	/	/	/	/	/	-10%
Cc1ccc(N2C(=O)[C@@H]3[C@H](C2=O)C2CCCN2[C@@H]3C(=O)c2ccccc2)cc1 (some centres not stated)	-13%	?	-1%	?	9%	45µM*
CC(=O)N1CC2(CCN(Cc3ccc(Cl)cc3)C2)Cc2ccccc21 (configuration not stated)	/	/	/	/	/	40µM*

From PubChem BioAssay
